Measurements: PubChem BioAssay AID1347131 (National Center for Advancing Translational Sciences (NCATS), 2019)
Screen size: about 410,000 compounds; about 2,000 (0.49%) were called active. Another 8% or so got no clear call; they are omitted. The entries come from a sample that favours actives as a whole. Unmarked numbers belong to inactive results. Calls follow the shape of the full dose curve; tested in HEK293 reporter line.

Assay: qHTS Assay for Foot and Mouth Disease Virus Antivirals: Primary Screen against the MLPCN compound library; also: nearly all actives have a fitted effect of over 55% in size
Details: FMDV antiviral cell-based qHTS; series mostly up to 57.9 µM; activity, negative = inhibition: at the top concentration
Potency is read from the fitted curve at half-maximal effect.

Structure (SMILES) | activity, negative = inhibition [%] | Potency
CCCCCC(=O)N1CC2(CC(c3cccc(NC(=O)COc4ccc(Cl)cc4)c3)=NO2)C[C@@H]1C(N)=O (some centres not stated) | – | 14.1 µM (active)
CCC(=O)N(Cc1ccc2c(c1)OCO2)Cc1cc2cc(OC)ccc2[nH]c1=O | -31.5 | –
COc1cccc(/C=N/Nc2ccc(C(=O)O)cc2)c1O | -103 | –
CC(=O)c1ccc(NC(=O)c2ccc(-c3nc(CSc4ccccc4)c(C)o3)cc2)cc1 | -33.9 | –
CC1=CN2C(=N)/C(=C/c3ccco3)C(=O)N=C2S1 | – | 12.6 µM (active)
Cc1oc(-c2ccc(Cl)cc2)nc1CN1CCCC(C(=O)NCc2cccnc2)C1 (configuration not stated) | -20.1 | –
Cc1cc(C)cc(-n2ccnc2SCC(=O)Nc2ccccc2F)c1 | -32 | –
CCOc1ccc(CCNC(=O)c2ccc3c(c2)sc2nc(-c4ccc(F)cc4)cn23)cc1OCC | -32.6 | –
COc1ccc(C(=O)Nc2ccc(C)cn2)c(OC)c1 | -97.6 | –
CCOc1ccc(/C=C2\CCc3ccccc3C2=O)cc1 | – | 20 µM (active)
COc1cccc2cc(-c3nc(-c4ccccc4F)no3)c(=O)oc12 | -45.9 | –
O=C(Nc1ccc2c(c1)OCO2)c1cc(-c2ccc(Br)cc2)on1 | -34.7 | –
CCCCCc1nn2cc(-c3ccccc3)nc2s1 | – | 12.6 µM (active)
Cc1ccc(-c2nc(C)c(C(=O)O)s2)cc1 | – | 25.1 µM (active)
COc1ccccc1C(=O)Nc1ccc(C(=O)c2ccccc2)cc1 | -36.3 | –
N=c1oc2ccccc2cc1C(=O)Nc1ccccc1 | – | 11.2 µM (active)
O=S(=O)(N/N=C\c1ccc2c(c1)OCO2)c1ccc(Cl)cc1 | 102 | –
O=C(/C=C\Nc1ccc2c(c1)OCO2)c1ccc2c(c1)OCO2 | – | 17.8 µM (active)
NC(=O)[C@@H]1CC2(CC(c3cccc(NC(=O)CC(c4ccccc4)c4ccccc4)c3)=NO2)CN1C(=O)COc1ccc(Cl)cc1 (some centres not stated) | -32.3 | –
Cc1nn(-c2cccc(Cl)c2)c2c1C(c1ccncc1)C(C#N)=C(N)O2 (configuration not stated) | -32.2 | –
CCCC(=O)Nc1cccc(NC(=O)c2cccc([N+](=O)[O-])c2C)c1 | -33.7 | –
Cc1cc(S(=O)(=O)N2CCN(c3ccccc3F)CC2)ccc1-n1cnnn1 | -37.1 | –
CN1CCN(c2ccc(NC(=O)c3ccc4ccccc4c3)cc2)CC1 | – | 22.4 µM (active)
COc1ccc(N2CCOCC2)c(NC(=O)c2cc3ccccc3o2)c1 | -30.1 | –
CCOc1ccc(-c2nnc(NC(=O)COc3ccccc3F)o2)cc1 | 119 | –
Nc1nc2ccccc2n1C(=O)c1ccc(F)cc1 | – | 12.6 µM (active)

Structure (SMILES) | activity, negative = inhibition [%] | Potency
COC(=O)c1[nH]c2cc(OC)ccc2c1NC(=O)CN1CCN(c2cccc(C)c2)C(C)C1 (configuration not stated) | -40.9 | –
C/C(=N\NC(=O)c1cc(-c2cccs2)nc2ccccc12)c1ccccn1 | -31.1 | –
COc1ccccc1NC(=O)C1=C(C)NC(SCC(=O)c2ccccc2)=C(C#N)C1c1ccco1 (configuration not stated) | -22.4 | –
Cc1ccc(S(=O)(=O)C2(S(=O)(=O)c3ccc(C)cc3)CC2)cc1 | -43.8 | –
C=CC(COCc1ccccc1)N([C@@H](Cc1ccccc1)C(=O)OC)S(=O)(=O)c1ccccc1Br (some centres not stated) | -30.4 | –
O=C(c1cc2ccc3cccnc3c2[nH]1)N1CCN(c2cccc(Cl)c2)CC1 | -32.5 | –
CCCCCn1c(NC(=O)c2ccco2)c(C(=O)OCC)c2nc3ccccc3nc21 | -41.5 | –
O=C(C1=C[C@H](c2ccc3c(c2)OCO3)C[C@H](OCc2ccc(CO)cc2)O1)N1CCN(Cc2ccc3c(c2)OCO3)CC1 | -38 | –
O=C(Nc1ccc2nc3n(c(=O)c2c1)CCCCC3)c1cccc(C(F)(F)F)c1 | -36.3 | –
COc1cccc(Nc2c3c(nc4c(-c5ccccc5)c(C)nn24)CCC3)c1 | -38.7 | –
CCCN(CCC)CCCNC(=O)C1CCCN(Cc2nc(-c3ccc(Cl)cc3)oc2C)C1 (configuration not stated) | -26.9 | –
CCOc1ccc(CN(C)C(=O)c2cc(S(=O)(=O)N3CCCC3)ccc2C)cc1 | -31.9 | –
CCCOc1ccc(C(=O)Nc2ccc3oc(-c4cccc(Cl)c4Cl)nc3c2)cc1 | -34.3 | –
COc1ccc(NC(=O)c2[nH]c(C)c(C(C)=O)c2C)cc1 | 116 | –
Cc1cc(-c2nc3cc(F)ccc3s2)ccc1N | – | 12.6 µM (active)
CC(C)(C)n1ncc2c(=O)n(CC(=O)Nc3ccc(Cl)cc3)cnc21 | -38.5 | –
FC(F)(F)c1nnc(-c2ccccc2)nc1Oc1ccc(Cl)cc1Cl | -36.6 | –
Cc1[nH]n(-c2ccc(F)cc2)c(=O)c1/C=N/c1sc2c(c1C#N)CCCC2 | -28.2 | –
COc1ccc(-c2ccc3c(c2)CN(C(=O)C(C)(C)C)Cc2cnnn2-3)cc1 | -30.7 | –
COc1cc(/C=N/NC(N)=S)cc(Br)c1OCc1ccccc1F | -30.1 | –
CCOc1ccccc1CNC(=O)CSc1n[nH]c(-c2ccccc2)n1 | -36.7 | –
CC1=C/C(=C(/c2cc(C)c(O)c(Br)c2)c2ccccc2S(=O)(=O)O)C=C(Br)C1=O | – | 17.8 µM (active)
CCC1CCCCN1CCCCOc1cccc(Cl)c1 (configuration not stated) | -32.7 | –
Cc1noc(C)c1COc1ccc(C(=O)N2CCN(c3ccccn3)CC2)cc1 | -31.9 | –
COc1cc(NS(=O)(=O)c2ccc(C)cc2C)cc(OC)c1OC | – | 20 µM (active)
Cc1cc(NC(=O)c2ccc(S(=O)(=O)N3CCc4ccccc43)cc2)no1 | -32.7 | –

Structure (SMILES) | activity, negative = inhibition [%] | Potency
COc1ccc(-c2noc(CCCOc3ccccc3)n2)cc1OC | -34.9 | –
NS(=O)(=O)c1ccc(Nc2nc(-c3ccc(O)cc3O)cs2)cc1 | -33 | –
COc1ccc(-c2nsc3c(N4CCCCC4C)ncnc23)cc1 (configuration not stated) | -96.6 | –
CC(=O)c1sc(NC(=O)C2CC(=O)N(Cc3ccccc3)C2)nc1-c1ccccc1 (configuration not stated) | -35.6 | –
CCOc1ccc(S(=O)(=O)N2CCC(n3c(C)nc4cccnc43)CC2)cc1 | -46.6 | –
CCOc1ccc(CN2CCNC(=O)C2CC(=O)NCCc2nc(C)c3c(n2)CCC3)cc1 (configuration not stated) | -54 | –
COc1ccc(-c2nc(NC(=O)c3c(C)noc3C)sc2C)cc1 | -38.1 | –
Cc1ccc(-c2csc(Nc3ccc(S(N)(=O)=O)cc3)n2)o1 | -30.9 | –
C=CCn1c(SCC(=O)Nc2nc3ccccc3s2)nnc1-c1ccccc1O | – | 25.1 µM (active)
Cc1ccc(-c2cc(-c3ccccc3)no2)c(O)c1 | – | 5.01 µM (active)
Cc1ccc(S(=O)(=O)N(C)CCCC(=O)N2CCN(c3ccccn3)CC2)cc1 | – | 22.4 µM (active)
CCOC(=O)C1(CCOc2ccccc2)CCN(Cc2ccc(OC)c(O)c2)CC1 | -30.3 | –
CCCOc1ccccc1C(=O)N(Cc1cccc(Br)c1)C1CCS(=O)(=O)C1 (configuration not stated) | -49.6 | –
COc1cccc(/C=N/NC(=O)c2cc3c(OC)cccc3[nH]2)c1OC | -38.6 | –
Cc1ccc(S(=O)(=O)N(C)CC(=O)Nc2ccncc2)cc1 | -36.4 | –
Cc1cc(=O)[nH]c(N/N=C/C2=C(N3CCOCC3)C(=C\c3ccc(Cl)cc3)/CC2)n1 | -36.7 | –
c1ccc(Sc2cccc3ccccc23)c(CNC2=NCCN2)c1 | -36.1 | –
CN(c1ccc(C(=O)NCc2cccnc2)cc1)S(=O)(=O)c1ccc(Cl)cc1 | -31.9 | –
CC1c2cc3c(cc2CCN1C(=O)c1ccc(C(F)(F)F)cc1)OCCCO3 (configuration not stated) | -34.3 | –
Cc1ccc(N/C=C/C(=O)c2ccccc2)cc1C | – | 7.94 µM (active)
CC[C@H]1c2[nH]c3ccc(C(C)C)cc3c2[C@@H]2CCN3C(=O)CCC[C@H]1[C@H]23 | -33.7 | –
Cc1ccccc1C(=O)N/N=C1/SCC(=O)N1Cc1ccc2c(c1)OCO2 | -33.2 | –
COc1ccc(CCNC(=O)/C(C#N)=C/c2ccc(OCC(=O)NCC3CCCO3)cc2)cc1OC (configuration not stated) | -28.3 | –
Cc1cccc(/C(N)=N/OC(=O)c2ccc(Cl)cc2Cl)c1 | – | 20 µM (active)
Cc1ccc(S(=O)(=O)Cc2cc(F)c([N+](=O)[O-])cc2[N+](=O)[O-])cc1 | – | 15.8 µM (active)
Cc1ccccc1CN1CCc2nc(N3CCN(c4ccccn4)CC3)ncc2C1 | – | 15.8 µM (active)

Structure (SMILES) | activity, negative = inhibition [%] | Potency
NC(=O)COc1ccccc1/C=C1/SC(=O)N(CC(=O)N2CCc3ccccc3C2)C1=O | -38 | –
O=C(Nc1sc2c(c1C(=O)Nc1ccc(Cl)cc1)CCCC2)c1cccs1 | -28.2 | –
Cc1ccc(C(=O)Cn2c3c(sc2=N)CCCC3)cc1 | – | 7.94 µM (active)
CC(C)c1ccc(NC(=O)c2cc(S(=O)(=O)N(C)C3CCCCC3)ccc2F)cc1 | -32.3 | –
Cc1ccc(S(=O)(=O)c2c(C)nn(C(C)(C)C)c2OC(=O)C(C)(C)C)cc1 | -33.5 | –
CCOC(=O)/C(O)=C(\C#N)c1nc2ccccc2[nH]1 | -41.1 | –
Cc1ccc(C(=O)Cn2c(=N)n(N)c3ccccc32)cc1 | -55.9 | –
CN(C)c1ccc(N=Nc2ccc3ncccc3c2)cc1 | – | 20 µM (active)
COc1cccc(NC(=S)NCc2cccs2)c1 | 133 | –
O=C(Nc1ccc(Cl)cc1)Nc1ccccc1C(=O)O | – | 10 µM (active)
CC(=O)OC1CC2C(C)(C)C(O)CC[C@@]2(C)C2CC[C@@]3(C)C(c4ccoc4)OC(=O)C4OC43[C@]12C (some centres not stated) | -31.4 | –
COc1ccc(N2CCN(C(=O)Cn3cnc4c(cnn4-c4ccc(C)cc4)c3=O)CC2)cc1 | -32.4 | –
COc1ccc(C(=O)NNC(=O)c2ccccn2)cc1 | -98.5 | –
COc1ccc(CN2CCNC(=O)C2CC(=O)N(C)Cc2ccno2)c(F)c1 (configuration not stated) | -25.3 | –
CCc1cccc(C)c1NC(=O)c1cc2ccccc2o1 | -43 | –
O=Cc1cc(Cl)ccc1OCCN1CCC(Cc2ccccc2)CC1 | -35.1 | –
Cc1ccc(C(=O)N(CC(=O)Nc2sc(C)c(C)c2C(N)=O)C2CCCC2)cc1 | -39.9 | –
Cc1cccc(C)c1NC(=O)c1cc(-c2ccccn2)nc2ccccc12 | -31.1 | –
Cc1cc(C)c2nc(C(F)(F)F)nc(N3CCN(C(=O)c4ccco4)CC3)c2c1 | -37.6 | –
C=C(C)C(=O)N1CC2(CC(c3cccc(NC(=O)COc4ccc(Cl)cc4)c3)=NO2)C[C@@H]1C(N)=O (some centres not stated) | -30.8 | –
CC(=O)c1cccc(NS(=O)(=O)c2ccc(N/C=C\C(=O)c3ccc(C)cc3)cc2)c1 | -30.2 | –
FC(F)(F)c1cc(-c2cccs2)nc(-n2cc(Br)cn2)n1 | -39.4 | –
COc1cc(/C=C2/C(=O)ON=C2c2ccccc2)ccc1O | -45.4 | –
COc1ccc(-c2noc(CN(C(=O)c3cccs3)C(C)C)n2)cc1 | -31 | –
